In the library only some 9.3% were active in any assay of this set; here they are far more common.
Rab9 promoter act – activates the Rab9 promoter; 320,000 tested, 2.8% active; Huh7 Rab9 promoter-luciferase reporter, luminescence, 24 h; Potency, µM (highest dose often 9.22 µM), for inactives: top-dose activation, negative = inhibition, most hits filed as activators; AID 485297; also: % of control where 0% means no effect; nearly all actives have a fitted effect of over 60% in size
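Luciferase signal after 10 min detection reagent at ambient indicates Rab9 promoter upregulation; stably transfected Huh7 cells were treated 24 h with compound in DMSO at 37 °C, 5% CO2.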
SMN2 splice enh – enhancers of SMN2 splice variant expression | HEK293 SMN2-luciferase splicing reporter, luminescence, 30-36 h | Potency, µM (titrated, usually from 46.1 µM), for inactives: top-dose activity change, positive = activation, hits mostly activators | 210,000 tested, 2.8% active; also: % of control where 0% means no effect; nearly all actives have a fitted effect of over 55% in size
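qHTS luciferase splicing reporter: luminescence rises when SMN2 exon 7 is included in transfected HEK293 cells. Compound exposure lasted 30-36 h at 37C, with 4.5 mM final sodium butyrate as control, followed by a ONE-Glo read.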
FLuc modulator – inhibits or activates purified firefly luciferase, miR-21 counter-screen; P08659; purified FLuc, Km substrates, luminescence inhibition; Potency, µM (series often up to 57.5 µM), for the others: at the top dose activity change, negative = inhibition, most hits filed as inhibitors; 360,000 tested, 6.9% active; AID 588342;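 also: plate controls were vehicle for no effect and reference inhibitor for full effect; nearly all actives have a fitted effect of over 55% in size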
Target sequence (P08659 whole entry, looked up): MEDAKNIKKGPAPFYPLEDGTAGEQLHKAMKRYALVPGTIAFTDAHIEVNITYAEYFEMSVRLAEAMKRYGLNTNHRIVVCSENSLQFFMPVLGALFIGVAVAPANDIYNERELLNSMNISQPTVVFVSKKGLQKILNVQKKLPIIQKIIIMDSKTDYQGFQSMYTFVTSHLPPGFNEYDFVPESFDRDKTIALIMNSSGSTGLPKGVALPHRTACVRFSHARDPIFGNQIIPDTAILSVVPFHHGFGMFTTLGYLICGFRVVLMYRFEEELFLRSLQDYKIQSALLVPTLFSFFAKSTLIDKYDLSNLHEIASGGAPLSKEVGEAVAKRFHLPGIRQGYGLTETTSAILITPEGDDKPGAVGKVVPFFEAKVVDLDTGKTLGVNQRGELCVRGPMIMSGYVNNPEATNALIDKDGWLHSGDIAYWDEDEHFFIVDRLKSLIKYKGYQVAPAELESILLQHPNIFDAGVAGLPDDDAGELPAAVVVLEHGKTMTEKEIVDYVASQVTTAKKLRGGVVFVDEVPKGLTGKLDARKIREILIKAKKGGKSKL
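Purified P. pyralis luciferase (10nM final) with 10uM D-luciferin and 10uM ATP (Km levels) in 50mM Tris acetate pH 7.5, 10mM Mg acetate, 0.01% Tween-20, 0.05% BSA; qHTS 6-point titration, ~60 µM downward; luminescence read.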
ELG1 repair inh – ELG1-dependent DNA repair inhibition; HEK293T ELG1-luciferase reporter, luminescence, 16 h; DNA damage induced by 5-fluorouridine; Potency, µM (doses to about 46.1 µM), inactives show top-dose activity change, negative = inhibition, most hits filed as inhibitors; 330,000 tested, 2.3% active; AID 504467; also: % is scaled to controls: 0 for no effect and ±100 for the full control effect; nearly all actives have a fitted effect of over 55% in size
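Luminescence from the luciferase reporter, measured 30 min after ONE-Glo reagent at room temperature, was the read-out. Beforehand, 2,000 cells per well were exposed for 16 hr at 37 °C to 5-fluorouridine together with compound or vehicle.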
ELG1 genotox – inducers of genotoxicity in HEK293T ELG1-luciferase cells | HEK293T ELG1-luciferase reporter, luminescence, 16 h | Potency, µM (series often up to 46 µM), inactives show top-dose activity change, positive = activation, actives largely listed as activators | 330,000 tested, 1.3% active; also: % of control where 0% means no effect; nearly all actives have a fitted effect of over 60% in size
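Luminescence read-out: rising ELG1-luciferase signal, reflecting elevated ELG1 protein under genetic stress, flags genotoxic compounds. Cells were treated for 16 hr at 37 °C before ONE-Glo detection.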
NPC1 prom act – activators of NPC1 promoter. Huh7 NPC1 promoter luciferase reporter, 24 h. Potency, µM (doses to about 9.22 µM), for inactives: top-dose activation, actives largely listed as activators. 320,000 tested, 2.4% active. AID 485313; also: % of control where 0% means no effect; nearly all actives have a fitted effect of over 60% in size
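Stable NPC1-promoter luciferase Huh7 line; cpd (DMSO) 24 h, 37 °C, 5% CO2; Amplite luciferase reagent 10 min RT; luminescence readout. qHTS format.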
An asterisk follows results filed as active; ? = inconclusive; · = not tested or not shown; ! = not active in a repeat. Calls follow the shape of the dose curve; as a rule, active = well fitted curve in the direction sought with a large enough effect; inconclusive = small, poorly fitted or top-dose-only effect, or another doubt; inactive = no such curve, though single readings can be large; an effect the other way counts as inactive or inconclusive. Potency is read from the fitted curve at half-maximal effect.

SMILES	Rab9 promoter act	SMN2 splice enh	FLuc modulator	ELG1 repair inh	ELG1 genotox	NPC1 prom act
CC(=O)Nc1ccc(/C=C2\CCc3ccccc3C2=O)cc1	?	·	6.7µM*	?	?	3.2µM*
S=C(Nc1cc(Cl)cc(Cl)c1)N1CCN(c2ccccn2)CC1	-10%	·	4%	-2%	-5%	-5%
Cn1cc(C(=O)NCCc2ccccc2)c(=O)c2cc(S(=O)(=O)N3CCCCC3)ccc21	·	-5%	-2%	·	·	·
Cc1nc2ccccc2oc1=O	·	10%	·	·	·	·
COc1ccccc1NC(=O)c1ccc(COc2ccc3c(c2)CCC3)cc1	24%	11µM*	-2%	?	7%	21%
COc1ccc(-n2c(-c3ccc(F)cc3)cnc2SCC(=O)NCc2ccco2)cc1	14%	6%	24µM*	14%	?	0%
CCOC(=O)c1oc2cc(O)c(CC)cc2c(=O)c1-c1ccc2c(c1)OCCO2	-2%	-4%	?	-28%	-1%	-1%
Cc1cccc(CNC(=O)c2ccc3nc(Cc4ccccc4F)oc3c2)n1	3.5µM*	·	27µM*	?	?	3.5µM*
Cc1nc2ccc([N+](=O)[O-])cc2[nH]1	-2%	0%	-2%	-8%	-2%	-2%
CCNC(=O)NC(=O)CSc1ccc(S(=O)(=O)N2CCCCC2)cn1	-3%	·	6%	-1%	-1%	-7%
COC(=O)c1ccc(N=Nc2c(C)[nH]n(-c3ccccc3)c2=O)cc1	-2%	·	-7%	0%	-5%	1%
COc1cc(C)ccc1OCc1cc(C(=O)N(Cc2nccn2C)C(C)C)no1	2.2µM*	·	11µM*	?	?	2.5µM*
Cc1cc(-c2ccc(C(C)C)c(S(=O)(=O)N3CCN(c4ccccn4)CC3)c2)on1	-6%	·	0%	16µM*	-26%	-25%
O=c1oc(CCCO)cc2ccc(C#Cc3ccsc3)cc12	-9%	·	?	?	12%	?
COc1ccc(S(N)(=O)=O)cc1C(=O)OCCCOc1ccc(F)cc1	-9%	·	-1%	?	-5%	-4%
Cc1c(C(=O)N(C)c2cccc(C(F)(F)F)c2)sc2nc3n(c(=O)c12)CCCCC3	·	·	13µM*	·	·	·
COc1ccc(-c2nc3ccccc3c(=O)[nH]2)cc1	0.71µM*	·	3.4µM*	?	9.2µM*	1.4µM*
CCc1ccc(NC(=O)Cn2nc(C)n3cccc3c2=O)cc1	-3%	·	-2%	4%	4%	0%
O=C(/C=C/c1ccco1)Nc1ccccc1C(=O)O	2.8µM*	13µM*	2.7µM*	?	10µM*	2µM*
CCOC(=O)CSc1nc(C)c2cc(C)c(C)cc2n1	-3%	·	?	5%	2%	-5%
Cc1cc2oc(C(=O)Nc3cccnc3)c(C)c2cc1C	?	-13%	?	?	13µM*	?
Cc1ccc(NC(=O)C(=O)NCc2ccc(/C=N/NC(=O)c3c(C)nc4ccccn34)o2)cc1	-2%	?	1.7µM*	-2%	2%	-2%
O=C1C2C3C=CC(C3)C2C(=O)N1CCCCCCN1C(=O)C2C3C=CC(C3)C2C1=O (configuration not stated)	4µM*	·	4.3µM*	?	?	-19%
CCn1c(SC(C)C(=O)NCC2CCCO2)nc2scc(-c3ccccc3)c2c1=O (configuration not stated)	0%	·	6%	?	-3%	-5%
Cc1cc2nc(CN(C)Cc3c(C(=O)N(C)C)nc4ccc(Cl)cn34)[nH]c2cc1C	-6%	·	2%	?	-6%	1%
CC(C)(C)C(=O)Nc1ccc(-c2cn3ccsc3n2)cc1	0.13µM*	?	0.54µM*	?	?	0.28µM*
COc1ccccc1/C=N/NC(=O)c1ccc(Br)cc1	1%	7%	13µM*	?	-5%	-3%
CS(=O)(=O)N1CCC(C(=O)N2CCN(c3ccc(F)cc3)CC2)CC1	0%	·	0%	-4%	0%	0%
N/C(=N/OC(=O)c1ccccc1F)c1nonc1N	-2%	11%	4.8µM*	?	13%	13%
COc1ccc(Cn2c(CNC(=O)c3ccc(N(C)C)cc3)nc3cccnc32)cc1	·	·	-6%	·	·	·

Screening data as filed in PubChem BioAssay.
